Compound activity as filed in PubChem.
KLF5 inhibitor: KLF5 expression inhibitors, primary screen, DLD-1 cells, luminescence | AID 1700, 2009 | inhibition, % at 5 µM | DLD-1 KLF5 promoter-luciferase reporter | 290,000 compounds, 0.23% hits;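 active = inhibition above a per-plate limit of that plate's mean compound inhibition plus 3 SD, cut at about 60% in these data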;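 note: higher means less KLF5 promoter-driven luciferase light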
IEC-6 cytotox: cytotoxicity in IEC-6 intestinal epithelial cells, primary screen, cytotoxicity control for KLF5 inhibitor project, cell-based, luminescence | IEC-6 cytotoxicity, luminescence viability | inhibition, % at 5 µM | 290,000 compounds, 0.78% hits | AID 1825, 2009; in the data active = inhibition above about 22%
APP transl inh: inhibitors of APP translation via 5'UTR reporter, primary screen, APP 5'UTR luciferase, SH-SY5Y cells. AID 1285, 2008. SH-SY5Y APP 5'UTR-luciferase reporter, luminescence. inhibition, % at 2 µM. 190,000 compounds, 0.82% hits;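 active = inhibition above a set limit, derived from the sample mean plus 3 SD, cut at about 45% in these data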
aSyn UTR inh: MLPCN primary screen, SNCA 5' untranslated region; alpha-synuclein 5'UTR reporter, inhibitor activity; inhibition, % (tested at 7.5 µM); 300,000 compounds, 0.82% hits; in the data active = inhibition above about 60%;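 note: H4 neuroglioblastoma cells stably carrying SNCA 5'UTR luciferase fusion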
BaF3 parental: parental Ba/F3 cell viability inhibition, counter-screen for JAK2V617F inhibitor project, murine pro-B, CellTiter-Glo luminescence. CellTiter-Glo ATP luminescence. inhibition, % at 5.6 µM. 220,000 compounds, 1.1% hits;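 active = inhibition above a per-campaign cutoff, the mean inhibition of all tested compounds plus 3 SD, cut at about 27% in these data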
Ba/F3 V617F tox: reduced viability of JAK2V617F-dependent Ba/F3 cells, primary screen, JAK2V617F inhibitor project, cell-based, Ba/F3 EpoR-JAK2V617F, luminescence; ATP luminescence; inhibition, % at 5.6 µM; 220,000 compounds, 1.1% hits; AID 1446, 2008;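 active = inhibition above the campaign mean plus 3 SD over all tested compounds, cut at about 24% in these data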;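 note: cytokine-independent growth of Ba/F3 cells driven by EpoR plus mutant JAK2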
A number is an active result; - = inactive; ? = inconclusive; . = no result given. Rows were chosen to be rich in hits. Some 2.1% of all compounds tested hit in one or more screens of this group.

SMILES | KLF5 inhibitor | IEC-6 cytotox | APP transl inh | aSyn UTR inh | BaF3 parental | Ba/F3 V617F tox
Nc1cc(Cl)ccc1N1CCCC1 | - | - | - | - | 55 | 42
CN1C=CC(=C2C(=O)c3ccccc3C2=O)C=C1 | - | - | - | - | - | -
CCOc1cc(/C=N\NC(N)=O)cc(Br)c1OC(C)C | - | - | - | 61.8 | - | -
Cc1ccc(OCC(=O)Nc2ccc3c(c2)nc(CCN2CCN(C)CC2)n3C)cc1 | - | - | . | 105 | - | -
CCOc1ccc(S(=O)(=O)n2ccnc2C)cc1 | - | - | . | - | . | .
Cn1c2ccc(Br)cc2c2nnc(SCC(=O)O)nc21 | - | - | . | 62.0 | . | .
Cc1ccc(CSc2nnc(SCC(=O)N/N=C/C=C/c3ccccc3[N+](=O)[O-])s2)cc1 | - | - | - | 89 | - | -
COC(=O)c1sc(S(=O)(=O)N2CCCCC2C(=O)O)c(C(=O)OC)c1C (configuration not stated) | - | - | 59 | - | - | -
c1ccc(-c2c[nH]c3[n+]2CCCCC3)cc1 | - | - | - | - | - | -
CNC(=S)Nc1ccc(Br)cc1 | - | - | - | - | - | -
Cc1cc(C)n(C(=O)CNC(=O)c2ccc(Cl)cc2Cl)n1 | - | - | . | - | . | .
COc1ccc(-c2cc(CCCC(=O)NCCc3cc(OC)ccc3OC)no2)cc1 | - | - | - | - | - | -
CCOc1cc(-c2nc3ccccc3s2)ccc1O | - | - | . | - | - | -
COc1ccc(S(=O)(=O)n2cccc2)cc1 | . | . | . | - | . | .
COc1ccccc1C(=O)NC(=O)COC(=O)Cn1cnc2c1c(=O)n(C)c(=O)n2C | . | . | . | - | . | .
O=C(NC(=S)NC1CCCCCCCCCCC1)c1cccnc1 | - | - | - | - | 65 | -
COc1ccc(-c2csc(NC(=S)NC(=O)/C=C/c3ccc(C(C)C)cc3)n2)cc1OC | - | - | . | - | . | .
COc1ccccc1S(=O)(=O)Cc1ccc(C(=O)NC2CC2)o1 | - | - | . | - | . | .
Cn1cc([N+](=O)[O-])c(C(=O)NC2CCCCCCC2)n1 | - | - | . | - | . | .
O=C1Nc2cc(C(F)(F)F)ccc2N2CCCCC12 (configuration not stated) | - | - | . | - | . | .
COc1ccc(CN(C(=O)/C=C/C(=O)c2ccc(OC)cc2O)C(C(=O)NC2CCCCC2)c2ccncc2)cc1 (configuration not stated) | - | - | - | - | - | -
O=C1N/C(=C/c2ccc(N3CCOCC3)o2)C(=O)N1c1cccc(Cl)c1 | - | - | 76 | - | - | -
CN1\C(=C/C=C/C=C/C=[N+](C)C)C(C)(C)c2ccccc21 | - | - | - | - | 32.9 | 37.9
COc1cc2cc(-c3ccc(OC)c(OC)c3C)nc(N)c2cc1OC | . | . | . | 95.5 | . | .
COc1cccc(N2CCN(c3nc(-c4ccccc4C)cc(=O)[nH]3)CC2)c1 | - | - | . | - | . | .
SMILES | KLF5 inhibitor | IEC-6 cytotox | APP transl inh | aSyn UTR inh | BaF3 parental | Ba/F3 V617F tox
Cc1cc(-c2ccccc2)cc(-c2ccccc2)[n+]1C | - | - | - | . | 68.4 | 72.9
Fc1ccc(Oc2ccnc(Cl)n2)c(Cl)c1 | . | . | . | - | . | .
Cc1oc2c(c1C(=O)c1ccccc1)C(=O)C(=O)c1ccccc1-2 | - | - | - | 127 | - | -
Cc1ccc(-c2nc(-c3ccccc3)no2)cc1 | - | - | - | ? | - | -
COc1ccccc1-c1noc(-c2ccccc2C(=O)NCC2CCCO2)n1 (configuration not stated) | - | - | . | - | . | .
C#CC[N+]1(CC#Cc2ccccc2)CCCC1 | - | - | - | - | 45.5 | 40.2
Cc1cc(NC(=S)NC(=O)c2ccccc2)ccc1-c1cc2ccccc2oc1=O | - | - | 69 | - | - | -
CCc1cccc(CC)c1NC(=O)CO/N=C(\C)c1cccs1 | - | - | - | - | - | -
O=[N+]([O-])c1ccc(Sc2cccc3cccnc23)c([N+](=O)[O-])c1 | - | - | 55 | - | - | -
Cn1c(=O)n(C)c2cc(NS(=O)(=O)c3ccc(C(C)(C)C)cc3)ccc21 | - | - | - | - | 29.9 | -
